# The sample as a whole holds a higher share of the strongest signals than the screen did.
# B1: DrGal9 (Danio rerio) (protein)
# chain: MAFYQQPPYYNPRIPFSGPIQGGLQDGKSIIISGRVLPGANRFHVNLQCGSHSEANVALHFNPRYEDTDYVVNNSYLNRTWGSEERKYESPFAQGQTFTLQILVAQDKYKISTNGRHFMDYKHRIPFTQVDTVAVEGMVEVNSVAFQNPAGFIPPQAGYAPQYAVPPGCGFPAFPSAPNYTIPHKTVMNGGLHPGKNIVINGVVNPNAKSIIFNLCYRSGIAFHYNPRFDENVVVRNTNQMEKWGAEERFGGLPFHKGQPFQVTISCNPQHYNVFVNGKQEHTYKHRYTKLNDIDILEICGDLQLTSVQA
# Tests used:
# Test in all cases: glycan array binding signal (z-score within array); higher = stronger binding
# Details in all cases: glycan notation: IUPAC condensed, linker removed
# [1] = target: Gal(b1-4)GlcNAc(b1-3)Gal(b1-4)GlcNAc(b1-3)Gal(b1-4)GlcNAc(b1-3)Gal(b1-4)GlcNAc(b1-2)Man(a1-3)[Gal(b1-4)GlcNAc(b1-3)Gal(b1-4)GlcNAc(b1-3)Gal(b1-4)GlcNAc(b1-3)Gal(b1-4)GlcNAc(b1-2)Man(a1-6)]Man(b1-4)GlcNAc(b1-4)GlcNAc
# Method in brief: (§1)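 The binding signal is a Z-score computed within each array and averaged over linkers. Arrays of the same protein sequence at different concentrations or buffers were also averaged together. Data originate from 3228 arrays in the Consortium for Functional Glycomics database, kept only where the protein sequence was available.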
# [2] = target: Gal(b1-4)GlcNAc(b1-3)Gal(b1-4)GlcNAc(b1-3)Gal(b1-4)GlcNAc(b1-3)Gal(b1-4)GlcNAc(b1-2)Man(a1-3)[Gal(b1-4)GlcNAc(b1-3)Gal(b1-4)GlcNAc(b1-3)Gal(b1-4)GlcNAc(b1-3)Gal(b1-4)GlcNAc(b1-2)Man(a1-6)]Man(b1-4)GlcNAc(b1-4)[Fuc(a1-6)]GlcNAc
# Method in brief: as §1
# [3] = target: Gal(b1-4)GlcNAc(b1-3)Gal(b1-4)GlcNAc(b1-3)Gal(b1-4)GlcNAc(b1-3)Gal(b1-4)GlcNAc(b1-2)[Gal(b1-4)GlcNAc(b1-3)Gal(b1-4)GlcNAc(b1-3)Gal(b1-4)GlcNAc(b1-3)Gal(b1-4)GlcNAc(b1-6)]Man(a1-6)[Gal(b1-4)GlcNAc(b1-3)Gal(b1-4)GlcNAc(b1-3)Gal(b1-4)GlcNAc(b1-3)Gal(b1-4)GlcNAc(b1-2)Man(a1-3)]Man(b1-4)GlcNAc(b1-4)[Fuc(a1-6)]GlcNAc
# Method in brief: as §1
# [4] = target: Gal(b1-4)GlcNAc(b1-3)Gal(b1-4)GlcNAc(b1-3)Gal(b1-4)GlcNAc(b1-3)Gal(b1-4)GlcNAc(b1-3)Gal(b1-4)GlcNAc(b1-2)Man(a1-3)[Gal(b1-4)GlcNAc(b1-3)Gal(b1-4)GlcNAc(b1-3)Gal(b1-4)GlcNAc(b1-3)Gal(b1-4)GlcNAc(b1-3)Gal(b1-4)GlcNAc(b1-2)Man(a1-6)]Man(b1-4)GlcNAc(b1-4)GlcNAc
# Method in brief: as §1
# [5] = target: Gal(b1-4)GlcNAc(b1-3)Gal(b1-4)GlcNAc(b1-3)Gal(b1-4)GlcNAc(b1-3)Gal(b1-4)GlcNAc(b1-3)Gal(b1-4)GlcNAc(b1-2)[Gal(b1-4)GlcNAc(b1-3)Gal(b1-4)GlcNAc(b1-3)Gal(b1-4)GlcNAc(b1-3)Gal(b1-4)GlcNAc(b1-3)Gal(b1-4)GlcNAc(b1-6)]Man(a1-6)[Gal(b1-4)GlcNAc(b1-3)Gal(b1-4)GlcNAc(b1-3)Gal(b1-4)GlcNAc(b1-3)Gal(b1-4)GlcNAc(b1-3)Gal(b1-4)GlcNAc(b1-2)Man(a1-3)]Man(b1-4)GlcNAc(b1-4)[Fuc(a1-6)]GlcNAc
# Method in brief: as §1
# [6] = target: Gal(b1-4)GlcNAc(b1-3)Gal(b1-4)GlcNAc(b1-6)[Gal(b1-3)]GalNAc
# Method in brief: as §1
# [7] = target: Gal(b1-4)GlcNAc(b1-6)[Gal(b1-4)GlcNAc(b1-3)]GalNAc
# Method in brief: as §1
# GalNAc(a1-3)Gal = target: GalNAc(a1-3)Gal
# Method in brief: as §1
# [8] = target: GlcNAc(a1-6)Gal(b1-4)GlcNAc
# Method in brief: as §1
# [9] = target: GlcNAc(b1-3)Gal(b1-4)GlcNAc(b1-2)Man(a1-3)[GlcNAc(b1-3)Gal(b1-4)GlcNAc(b1-2)Man(a1-6)]Man(b1-4)GlcNAc(b1-4)GlcNAc
# Method in brief: as §1
# [10] = target: GlcNAc(b1-3)Gal(b1-4)GlcNAc(b1-3)Gal(b1-4)GlcNAc(b1-2)Man(a1-3)[GlcNAc(b1-3)Gal(b1-4)GlcNAc(b1-3)Gal(b1-4)GlcNAc(b1-2)Man(a1-6)]Man(b1-4)GlcNAc(b1-4)[Fuc(a1-6)]GlcNAc
# Method in brief: as §1
# [11] = target: Man(a1-2)Man(a1-2)Man(a1-6)[Man(a1-3)]Man
# Method in brief: as §1
# Man(a1-2)Man(a1-3)Man = target: Man(a1-2)Man(a1-3)Man
# Method in brief: as §1
# [12] = target: Neu5Ac(a2-3)Gal(b1-3)GlcNAc6S
# Method in brief: as §1
# [13] = target: Neu5Ac(a2-3)Gal(b1-4)GlcNAc(b1-2)Man(a1-3)[GlcNAc(b1-4)][Neu5Ac(a2-3)Gal(b1-4)GlcNAc(b1-2)Man(a1-6)]Man(b1-4)GlcNAc(b1-4)GlcNAc
# Method in brief: as §1
# [14] = target: Neu5Ac(a2-3)Gal(b1-4)[Fuc(a1-3)]GlcNAc(b1-3)Gal(b1-4)GlcNAc
# Method in brief: as §1
# [15] = target: Neu5Ac(a2-3)Gal(b1-4)[Fuc(a1-3)]GlcNAc(b1-3)Gal(b1-4)[Fuc(a1-3)]GlcNAc(b1-3)Gal(b1-4)[Fuc(a1-3)]GlcNAc
# Method in brief: as §1
# [16] = target: Neu5Ac(a2-6)Gal(b1-4)GlcNAc(b1-2)Man(a1-6)Man(b1-4)GlcNAc(b1-4)GlcNAc
# Method in brief: as §1
# [17] = target: Neu5Ac(a2-6)Gal(b1-4)GlcNAc(b1-3)Gal(b1-4)GlcNAc(b1-2)Man(a1-3)[Neu5Ac(a2-6)Gal(b1-4)GlcNAc(b1-3)Gal(b1-4)GlcNAc(b1-2)Man(a1-6)]GalNAc
# Method in brief: as §1
# [18] = target: Neu5Ac(a2-6)Gal(b1-4)GlcNAc(b1-3)Gal(b1-4)GlcNAc(b1-3)Gal(b1-4)GlcNAc
# Method in brief: as §1
# [19] = target: Neu5Ac(b2-6)Gal(b1-4)GlcNAc
# Method in brief: as §1
# [20] = target: Neu5Gc(a2-3)Gal(b1-4)[Fuc(a1-3)]GlcNAc
# Method in brief: as §1
binder,measurement,setting,value
B1,glycan array binding signal (z-score),[1],3.48
same,glycan array binding signal (z-score),[2],3.44
same,glycan array binding signal (z-score),[3],3.19
same,glycan array binding signal (z-score),[4],3.05
same,glycan array binding signal (z-score),[5],3.6
same,glycan array binding signal (z-score),[6],0.054
same,glycan array binding signal (z-score),[7],-0.007
same,glycan array binding signal (z-score),GalNAc(a1-3)Gal,-0.402
same,glycan array binding signal (z-score),[8],-0.386
same,glycan array binding signal (z-score),[9],1.73
same,glycan array binding signal (z-score),[10],3.13
same,glycan array binding signal (z-score),[11],-0.361
same,glycan array binding signal (z-score),Man(a1-2)Man(a1-3)Man,-0.396
same,glycan array binding signal (z-score),[12],-0.144
same,glycan array binding signal (z-score),[13],0.144
same,glycan array binding signal (z-score),[14],-0.356
same,glycan array binding signal (z-score),[15],-0.384
same,glycan array binding signal (z-score),[16],-0.399
same,glycan array binding signal (z-score),[17],1.22
same,glycan array binding signal (z-score),[18],0.598
same,glycan array binding signal (z-score),[19],-0.398
same,glycan array binding signal (z-score),[20],-0.351

# From the supplement of paper PMC8728848
